# Test results: the supplement of paper PMC6089552
# Screen size: about 3,200 compounds; about 300 (9.4%) showed activity. Only a selection was taken, and actives are over-represented in it overall. Values without a mark were called inactive.
# Test system: A673/TR/shEF
# Assay: cell viability (LOESS-normalised, relative to median of negative controls) (log2 ratio); higher = more viable cells (less compound effect), active = hit call of the paper (over 3 MAD below the median)
# Settings: treatment time: 72 h
# How it was run: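 A673/TR/shEF Ewing sarcoma cells (1,500 per well, 384-well plates) were grown with or without doxycycline to induce EWS-FLI1 shRNA knockdown, starting 24 h before compounds. Library compounds at two or more concentrations, with DMSO controls, were added for three days. Cell viability was read by CellTiter-Glo luminescence on an Envision reader, then LOESS-corrected per plate, divided by the median of negative controls and log2-transformed. Hits were wells at least three median absolute deviations from the median of all screened wells.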
# [1] = 0.25 µM, library screen: screen2, EWS-FLI1 expression: high (no doxycycline)
# [2] = 0.25 µM, library screen: screen2, EWS-FLI1 expression: low (doxycycline-induced shRNA knockdown)
# [3] = 2.5 µM, library screen: screen2, EWS-FLI1 expression: high (no doxycycline)
# [4] = 2.5 µM, library screen: screen2, EWS-FLI1 expression: low (doxycycline-induced shRNA knockdown)
# [5] = 0.25 µM, library screen: screen1, EWS-FLI1 expression: high (no doxycycline)
# [6] = 0.25 µM, library screen: screen1, EWS-FLI1 expression: low (doxycycline-induced shRNA knockdown)
# [7] = 2.5 µM, library screen: screen1, EWS-FLI1 expression: high (no doxycycline)
# [8] = 2.5 µM, library screen: screen1, EWS-FLI1 expression: low (doxycycline-induced shRNA knockdown)
structure (smiles),measurement,setting,value
C=CCN1C[C@@H](C)N([C@H](c2ccc(C(=O)N(CC)CC)cc2)c2cccc(OC)c2)C[C@@H]1C,cell viability (log2),[1],0.0848
same,cell viability (log2),[2],0.0464
same,cell viability (log2),[3],0.222
same,cell viability (log2),[4],0.00445
COc1cc(OC)c2c(c1)OC(c1ccc(OC)c(OC)c1)C(O)C2 (configuration not stated),cell viability (log2),[5],0.123
same,cell viability (log2),[6],0.00653
same,cell viability (log2),[7],0.0915
same,cell viability (log2),[8],0.0594
CC(=O)Oc1ccc(C=Cc2cc(OC(C)=O)cc(OC(C)=O)c2)cc1,cell viability (log2),[5],0.101
same,cell viability (log2),[6],0.0764
same,cell viability (log2),[7],0.00309
same,cell viability (log2),[8],0.228
C[N+]1(C)CCc2cc3c(cc2[C@H]1[C@@H]1OC(=O)c2c1ccc1c2OCO1)OCO3,cell viability (log2),[1],0.123
same,cell viability (log2),[2],0.0886
same,cell viability (log2),[3],0.123
same,cell viability (log2),[4],0.104
CN1C2CCC1CC(OC(=O)c1cc(Cl)cc(Cl)c1)C2 (configuration not stated),cell viability (log2),[1],0.173
same,cell viability (log2),[2],0.0634
same,cell viability (log2),[3],0.093
same,cell viability (log2),[4],-0.00531
CC1C2Cc3ccc(O)cc3C1(C)CCN2CC1CC1 (configuration not stated),cell viability (log2),[1],0.105
same,cell viability (log2),[2],0.104
same,cell viability (log2),[3],0.153
same,cell viability (log2),[4],0.0285
CC(C)[C@H]1CN[C@H](C(=O)O)[C@H]1CC(=O)O,cell viability (log2),[1],0.0705
same,cell viability (log2),[2],0.0959
same,cell viability (log2),[3],0.0874
same,cell viability (log2),[4],0.0543
C/C=C(/C)C(=O)O[C@H]1CC[C@@]2(C)[C@@H]3CC[C@H]4[C@]5(O)C[C@H](O)[C@@]6(O)[C@@H](CN7C[C@@H](C)CC[C@H]7[C@@]6(C)O)[C@]5(O)C[C@@]42O[C@]13O,cell viability (log2),[5],0.0954
same,cell viability (log2),[6],0.0385
same,cell viability (log2),[7],0.186
same,cell viability (log2),[8],-0.0784
CC(Cc1ccc(OCC(=O)O)cc1)NCC(O)c1cccc(Cl)c1 (configuration not stated),cell viability (log2),[1],0.122
same,cell viability (log2),[2],0.143
same,cell viability (log2),[3],0.229
same,cell viability (log2),[4],0.136
COc1cc2c(cc1OC)[C@@]13CCN4CC5=CCO[C@H]6CC(=O)N2[C@H]1[C@H]6[C@H]5C[C@H]43,cell viability (log2),[5],0.0057
same,cell viability (log2),[6],0.0368
same,cell viability (log2),[7],0.098
same,cell viability (log2),[8],-0.0757
C=CCN1CCc2cccc3c2[C@H]1Cc1ccc(O)c(O)c1-3,cell viability (log2),[1],0.199
same,cell viability (log2),[2],0.00481
same,cell viability (log2),[3],0.133
same,cell viability (log2),[4],0.0436
O.O=C1OC2(c3cc(Br)c([O-])cc3Oc3c2cc(Br)c([O-])[c]3[Hg])c2ccccc21.[Na+].[Na+] (configuration not stated),cell viability (log2),[5],0.113
same,cell viability (log2),[6],0.0666
same,cell viability (log2),[7],0.139
same,cell viability (log2),[8],0.132
Nc1ncnc2c1ncn2C1OC2COP(O)(=S)OC2C1O (configuration not stated),cell viability (log2),[1],0.0926
same,cell viability (log2),[2],0.132
same,cell viability (log2),[3],0.0861
same,cell viability (log2),[4],0.0676
CN1C2CCC1CC(OC(=O)C(CO)c1ccccc1)C2 (configuration not stated),cell viability (log2),[1],0.252
same,cell viability (log2),[2],0.166
same,cell viability (log2),[3],0.123
same,cell viability (log2),[4],0.223
C[C@]12CC[C@H]3[C@@H](CCC4=CC(=O)CC[C@@]43C)[C@@H]1CC[C@@H]2OC(=O)CCC1CCCC1,cell viability (log2),"0.103 µM, library screen: screen3, EWS-FLI1 expression: high (no doxycycline)",-0.000785
same,cell viability (log2),"0.103 µM, library screen: screen3, EWS-FLI1 expression: low (doxycycline-induced shRNA knockdown)",0.011
same,cell viability (log2),"0.308 µM, library screen: screen3, EWS-FLI1 expression: high (no doxycycline)",0.0351
same,cell viability (log2),"0.308 µM, library screen: screen3, EWS-FLI1 expression: low (doxycycline-induced shRNA knockdown)",0.0268
same,cell viability (log2),"0.926 µM, library screen: screen3, EWS-FLI1 expression: high (no doxycycline)",0.0442
same,cell viability (log2),"0.926 µM, library screen: screen3, EWS-FLI1 expression: low (doxycycline-induced shRNA knockdown)",0.0219
same,cell viability (log2),"2.8 µM, library screen: screen3, EWS-FLI1 expression: high (no doxycycline)",0.0558
same,cell viability (log2),"2.8 µM, library screen: screen3, EWS-FLI1 expression: low (doxycycline-induced shRNA knockdown)",0.00975
same,cell viability (log2),"8.3 µM, library screen: screen3, EWS-FLI1 expression: high (no doxycycline)",0.0577
same,cell viability (log2),"8.3 µM, library screen: screen3, EWS-FLI1 expression: low (doxycycline-induced shRNA knockdown)",0.0516
same,cell viability (log2),"25 µM, library screen: screen3, EWS-FLI1 expression: high (no doxycycline)",0.0518
same,cell viability (log2),"25 µM, library screen: screen3, EWS-FLI1 expression: low (doxycycline-induced shRNA knockdown)",0.0747
CC(N)Cc1ccc(O)cc1 (configuration not stated),cell viability (log2),[5],0.0594
same,cell viability (log2),[6],0.0957
same,cell viability (log2),[7],0.092
same,cell viability (log2),[8],0.0198
COC[C@H]1OC(=O)c2coc3c2[C@@]1(C)C1=C(C3=O)[C@@H]2CCC(=O)[C@@]2(C)C[C@H]1OC(C)=O,cell viability (log2),"0.025 µM, library screen: screen1, EWS-FLI1 expression: high (no doxycycline)",0.254
same,cell viability (log2),"0.025 µM, library screen: screen1, EWS-FLI1 expression: low (doxycycline-induced shRNA knockdown)",0.0235
same,cell viability (log2),[5],0.137
same,cell viability (log2),[6],-0.0412
same,cell viability (log2),[1],0.179
same,cell viability (log2),[2],0.0105
same,cell viability (log2),[7],-0.356 (active)
same,cell viability (log2),[8],-0.0837
same,cell viability (log2),[3],-0.0237
same,cell viability (log2),[4],0.0148
same,cell viability (log2),"25 µM, library screen: screen1, EWS-FLI1 expression: high (no doxycycline)",-0.711 (active)
same,cell viability (log2),"25 µM, library screen: screen1, EWS-FLI1 expression: low (doxycycline-induced shRNA knockdown)",-0.309 (active)
CCCN1CCC[C@@H](c2cccc(C#N)c2)C1,cell viability (log2),[1],0.21
same,cell viability (log2),[2],0.0529
same,cell viability (log2),[3],0.222
same,cell viability (log2),[4],0.141
CC1(C)C2C[C@@H](O)[C@]3(C)C(CC[C@@]4(C)[C@H](c5ccoc5)CC5OC543)[C@@]2(C)[C@@H](O)C[C@H]1O (some centres not stated),cell viability (log2),[5],0.0938
same,cell viability (log2),[6],0.113
same,cell viability (log2),[7],0.107
same,cell viability (log2),[8],0.116
